Measurements: PubChem BioAssay (EPA / NIEHS)
Several values for one entry are separate records, joined by “and”; a condition that tells them apart may be missing. Equal entries are not always repeated. More than one record can exist for a structure, and the calls need not agree. Activity calls are given as the source filed them. The calls were made as follows: active = hit-call score of the fitted dose curve at least 0.9, where 1 is the maximum; inactive = score below 0.9.

Biological target: Heat shock factor protein 1 (Homo sapiens) (UniProt Q00613)
Sequence (Q00613 whole entry, looked up): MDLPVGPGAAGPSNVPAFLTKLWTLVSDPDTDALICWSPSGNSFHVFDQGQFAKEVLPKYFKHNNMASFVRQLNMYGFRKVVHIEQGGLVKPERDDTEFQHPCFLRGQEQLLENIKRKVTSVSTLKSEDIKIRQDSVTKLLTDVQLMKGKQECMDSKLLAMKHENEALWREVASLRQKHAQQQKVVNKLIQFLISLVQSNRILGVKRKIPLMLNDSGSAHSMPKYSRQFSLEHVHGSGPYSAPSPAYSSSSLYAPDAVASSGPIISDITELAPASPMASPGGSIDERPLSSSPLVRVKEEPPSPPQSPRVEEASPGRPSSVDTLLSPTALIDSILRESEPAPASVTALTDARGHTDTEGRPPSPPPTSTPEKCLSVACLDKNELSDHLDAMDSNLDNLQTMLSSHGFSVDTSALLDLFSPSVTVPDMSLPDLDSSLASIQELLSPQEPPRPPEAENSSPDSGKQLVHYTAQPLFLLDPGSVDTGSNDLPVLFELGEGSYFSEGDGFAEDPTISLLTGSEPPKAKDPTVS
Assay: ATG_HSE_CIS: Attagene CIS-FACTORIAL HepG2 Assay for human Heat Shock Transcription Factor 1 (HSE) (AID 2282953)
Details: HepG2 HSE cis-reporter, Attagene RNA transcription; actives raise or lower the signal
Description: ATG_CIS is a cell-based, multiplexed-readout assay that uses HepG2, a human liver cell line, with measurements taken at 24 hours after chemical dosing in a 24-well plate.ATG_HSE_CIS is one of 52 assay component(s) measured or calculated from the ATG_CIS assay. It is designed to make measurements of mRNA induction, a form of inducible reporter, as detected with fluorescence intensity signals by Reverse transcription polymerase chain reaction (RT-PCR) and Capillary electrophoresis technology.Data from the assay component ATG_HSE_CIS was analyzed into 1 assay endpoint. This assay endpoint, ATG_HSE_CIS, was analyzed with bidirectional fitting relative to DMSO as the negative control and baseline of activity. Using a type of inducible reporter, measures of mRNA for gain or loss-of-signal activity can be used to understand the reporter gene at the transcription factor-level as they relate to the gene HSF1. Furthermore, this assay endpoint can be referred to as a primary readout, because this assay has produced multiple assay endpoints where this one serves a reporter gene function. To generalize the intended target to other relatable targets, this assay endpoint is annotated to the dna binding intended target family, where the subfamily is heat shock protein.
Human liver HepG2 cells are transiently transfected with multiple reporter transcription units (MRTUs) in 6-well plates using FuGene 6 reagent (Roche; 3 ml FuGene/1 mg DNA). The MRTU constructs are regulated by a cis-regulating element (promoter). […] A major difference between the CIS and TRANS system is that in CIS activities of endogenous TFs are measured, whereas the TRANS assay evaluates changes in activities of exogenous, chimeric NR-Gal4 proteins. […] At the end of 24 hour incubation, total RNA was isolated using TriZol reagent (Invitrogen). The isolated RNA is then reverse-transcribed using oligo(dT) primer and Mo-MLV reverse transcriptase (Invitrogen) with DNAse I (Ambion) treatment for 30 min. The one-tenth of the produced cDNA was amplified by PCR using Taq DNA polymerase (Invitrogen) and two reporter sequence-specific primers. The PCR products were fluorescently labeled by primer extension with 6-arboxyfluorescein (6-FAM) 5'-labeled reporter sequence-specific primer (2 min at 95 C, 20 s at 68 C and 10 min at 72 C) and these products were digested with 5U of HpaI (New England Biolabs) for 2h at 37 C. The fragments were purified using Qiaquick PCR columns (Qiagen), analyzed on an ABI 3130xL genetic analyzer (Applied Biosystems) with peak positions identified by using a set of X-rhodamine (ROX)-labeled MapMarker1000 molecular weight standards (BioVentures). The raw capillary electrophoresis data was processed using Attagraph software (Attagene).

SMILES	outcome	AC50
CCCCc1oc2ccccc2c1C(=O)c1cc(I)c(OCCN(CC)CC)c(I)c1	inactive	
O=C1Cc2ccccc2N1c1c(Cl)cccc1Cl		130 µM (active)
Nc1ccc(O)c(C(=O)O)c1	inactive	
FC(F)(F)C1(F)C(F)(F)C(F)(F)C(F)(F)C1(F)F	inactive	
CC[N+](CC)(CC)Cc1ccccc1	inactive	
C=CC(=O)OCCC(F)(F)C(F)(F)C(F)(F)C(F)(F)C(F)(F)C(F)(F)C(F)(F)C(F)(F)F	inactive	
CCCCN(C)C	inactive	
C=C(c1ccc(C(=O)O)cc1)c1cc2c(cc1C)C(C)(C)CCC2(C)C		16.2 µM (active) and 27.9 µM (active)
CC(C)(O)C(=O)c1ccccc1	inactive	
O=P(O)(O)CCC(F)(F)C(F)(F)C(F)(F)C(F)(F)C(F)(F)C(F)(F)C(F)(F)C(F)(F)F	inactive	
CN(CCO)S(=O)(=O)C(F)(F)C(F)(F)C(F)(F)C(F)(F)C(F)(F)C(F)(F)C(F)(F)C(F)(F)F	inactive	
NCc1cccc(CN)c1	inactive	
CCCCCCc1ccc(N)cc1	inactive	
COC(O)c1ccccc1 (stereo not given)	inactive	
Cc1ccccc1C(OCCN(C)C)c1ccccc1 (stereo not given)	inactive	
NCCN	inactive	
O=C(O)C(F)(F)OC(F)(F)C(F)(F)OC(F)(F)C(F)(F)OC(F)(F)C(F)(F)C(F)(F)C(F)(F)F	inactive	23.7 µM (active)
FC(F)(F)C1(F)C(F)(F)C(F)(F)C(F)(F)C(F)(C(F)(F)F)C1(F)F (stereo not given)	inactive	
CC(C)(C)C1CCCCC1O (stereo not given)	inactive	

SMILES	outcome	AC50
CN(C)c1ccc(C(=C2C=CC(=[N+](C)C)C=C2)c2ccccc2)cc1		1.46 µM (active) and 1.26 µM (active)
Cc1cncc(C)c1	inactive	
O=c1cc(-c2ccccc2)oc2ccc3ccccc3c12	inactive	
CCOC(C)=O	inactive	
O=C(O)CCC(F)(F)C(F)(F)C(F)(F)C(F)(F)C(F)(F)C(F)(F)F	inactive	
NNc1nc(-c2ccc([N+](=O)[O-])cc2)cs1		51.3 µM (active)
CCCCCC(C)OC(=O)COc1ccc(Cl)c2cccnc12 (stereo not given)	inactive	
Cc1[nH]nc2c1N=C(c1ccccc1Cl)c1cc([N+](=O)[O-])ccc1N2	inactive	
O=C(O)CCC(F)(F)C(F)(F)C(F)(F)C(F)(F)C(F)(F)F	inactive	
Oc1c(Cl)cc(Cl)cc1Sc1cc(Cl)cc(Cl)c1O		18.3 µM (active)
c1ccc2c(c1)CCC2	inactive	
Clc1ccc2c(Cl)ccnc2c1	inactive	
O=S(=O)(O)C(F)(F)C(F)(F)C(F)(F)C(F)(F)C(F)(F)C(F)(F)C(F)(F)C(F)(F)C(F)(F)C(F)(F)F	inactive	
FC1(F)C=CC(F)(F)C1(F)F	inactive	
CCCCCCC(C)(C)C(=O)O		187 µM (active)
Nc1ccn([C@@H]2O[C@H](CO)[C@@H](O)C2O)c(=O)n1 (stereo not given in full)	inactive	
O=C(CC(=O)C(F)(F)C(F)(F)C(F)(F)F)c1cccs1	inactive	86.8 µM (active)
CCCCCc1ccc(O)cc1		33.4 µM (active)
Cc1ccc(C(=O)c2ccccc2)cc1	inactive	
